SNCA expr inhib: inhibitors of alpha-synuclein (SNCA) gene expression; HEK-293 SNCA-luciferase knock-in, luminescence, 24 h; Potency, µM (top dose mostly 57.2 µM), usual class: inhibitors; hit rate 0.17% among 140,000; AID 1671194; further: nearly all actives have a fitted effect of over 45% in size
SNCA viab count: reduces viability of HEK-293 SNCA reporter cells; HEK-293-SNCA-luc viability, GF-AFC fluorescence, 24 h; Potency, µM (doses to about 57.1 µM), hits mostly cytotoxic; hit rate 0.12% among 150,000; further: nearly all actives have a fitted effect of over 30% in size
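HEK-293-SNCA-luc cells (1500/well) plated 24 h, then exposed 24 h to a dilution series; GF-AFC added 30 min at 37C, fluorescence 405/540 nm; normalised to medium-only and DMSO wells, Hill fit.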
IP6K1 inh: IP6K1 kinase inhibition; hit rate 0.81% among 140,000; Q92551; IP6K1 kinase, ADP-Glo luminescence, 2 h; stronger effect = lower value; activity change, % (series mostly up to about 58 µM); in the data active means activity change below about -25%
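ADP-Glo luminescence measures ADP made by human IP6K1 during a 2 h RT reaction with ATP/IP6 (mix at 1.3 mM/130 uM); top library doses 57.5 and 19.1 uM final.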
KDM5B inhibitor: blocks human KDM5B histone demethylase activity | Q9UGL1 | KDM5B demethylase, FDH-coupled NADH fluorescence (FDH is formaldehyde dehydrogenase) | Potency, µM (titrated, usually from 57.7 µM), actives largely listed as inhibitors | hit rate 2.6% among 220,000 | AID 1347165; further: nearly all actives have a fitted effect of over 70% in size
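Measured: NADH fluorescence change, 30 min, RT. System: KDM5BΔAP 200 nM final, H3K4me3 peptide, α-KG, Fe(II), ascorbate, NAD⁺ plus FDH, pH 7.5 HEPES. Compounds: titrated, 10 min pre-incubation with enzyme.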
Of the large screens only hits and unclear results are named; the others gave an inactive call; ! = not confirmed by another sample. Most compounds without a hit are left out; they make up all but 2.9% or so of the library. Unless noted, the call rests on the fitted dose curve; in most records, active means well fitted curve in the direction sought with a large enough effect; inconclusive means small, poorly fitted or top-dose-only effect, or another doubt; inactive means no such curve, though single readings can be large; an effect the other way counts as inactive or inconclusive.

CC(CNCc1cccs1)CN1CCCCC1 (centres undefined)	none (no result: SNCA expr inhib, SNCA viab count, IP6K1 inh)
NC(=O)c1ccccc1OCc1ccc(C(F)(F)F)cc1	none (no result: SNCA expr inhib, SNCA viab count, IP6K1 inh)
O=C(NCc1ccccc1F)C1CCCCN1Cc1ccc(-c2ccsc2)cc1 (centres undefined)	none (no result: KDM5B inhibitor)
O=C(Cn1cnnn1)N1CCc2onc(-c3cccc4ccccc34)c2C1	SNCA expr inhib inconclusive, KDM5B inhibitor 32µM
O=C(N1CCC(Cc2nc(C3CC3)n[nH]2)CC1)C1(c2ccccc2)CC1	KDM5B inhibitor 18µM
CCOc1ccc(-c2ccnc(-c3ncccn3)n2)cc1C(=O)O	SNCA viab count inconclusive
COc1ccccc1-c1cnc2n[nH]c(-c3sccc3C)c2n1	KDM5B inhibitor inconclusive
O=C(Nc1cc(=O)[nH]c2nc(C(F)(F)F)nn12)c1ccc(Cl)cc1	none (no result: SNCA expr inhib, SNCA viab count, IP6K1 inh)
COc1ccc(CC(=O)Nc2ccc3n(c2=O)C[C@H]2C[C@@H]3CN(C(=O)c3ccc(-c4ccccc4)cc3)C2)cc1	KDM5B inhibitor 25.1µM
c1ccc(OCC2CN(Cc3ccc4[nH]ccc4c3)CC23CN(c2ccccc2)C3)cc1 (centres undefined)	SNCA expr inhib 20µM, SNCA viab count inconclusive, KDM5B inhibitor inconclusive
O=C(CSc1cc(C(=O)NC2CC2)c2ccccc2n1)NCC1CCCO1 (centres undefined)	none (no result: SNCA expr inhib, SNCA viab count, IP6K1 inh)
Cc1nn(C(=O)c2ccccc2)c(C)c1Sc1ccc(Cl)cc1	SNCA expr inhib inconclusive, SNCA viab count 20µM
CCn1c2ccccc2c2cc(CN3CCN(Cc4ccc(Br)cc4)CC3)ccc21	IP6K1 inh -58, KDM5B inhibitor inconclusive
CCOc1nccn2c(-c3ccc(CNC(=O)c4ccnn4C)cc3)cnc12	SNCA expr inhib inconclusive, KDM5B inhibitor 40µM
COCCNc1ncc(-c2ccc(OC)cc2)c2c1OCC2	KDM5B inhibitor 35.5µM
COc1cccc(-c2cc(-c3cccnc3)c3cncn3c2)c1OC	KDM5B inhibitor 35µM
COc1ccc(C(=O)N2CCN(c3nnc4ccccn34)CC2)cc1OC	KDM5B inhibitor 25µM
COCCN1Cc2sccc2N(C[C@@H](O)COCc2ccccc2)CCC1=O	none (no result: SNCA expr inhib, SNCA viab count, KDM5B inhibitor)
CS(=O)(=O)Nc1ccc(C2(C(=O)N3CCN(c4ccccn4)CC3)CCCCC2)cc1	SNCA expr inhib inconclusive, KDM5B inhibitor 22µM
COc1cccc(CC(=O)N2CC(CNc3ccccc3)C3(C2)CN(c2ccccc2)C3)c1 (centres undefined)	KDM5B inhibitor 18µM
COc1ccc(C(=O)N2CC[C@@H]3CN(c4cnccn4)[C@@H]3C2)c(OC)n1	SNCA expr inhib inconclusive, KDM5B inhibitor 31.6µM
CC(C)c1cc(C(=O)N[C@@H]2COCC[C@@H]2Oc2cccc(F)c2)nc(N)n1	KDM5B inhibitor 28µM
CN(C)C(=O)N1Cc2ccccc2OC2(CCN(C(=O)c3ccnc(N)c3)CC2)C1	KDM5B inhibitor 89µM
COc1cccc(-c2cc(C(=O)N3CCN(Cc4ccccc4)CC3)c3cnn(C)c3n2)c1	none (no result: SNCA expr inhib, SNCA viab count, KDM5B inhibitor)
COCCNC(=O)c1ccc2c(c1)N(C)C(CC(=O)N1CCC(O)CC1)CO2 (centres undefined)	KDM5B inhibitor 28.2µM
CCCNC(=O)Cc1csc2nc(C)c(-c3cc(C)n(-c4cccc(C)c4C)n3)c(=O)n12	KDM5B inhibitor inconclusive
CCCc1noc(-c2ccn3c(CNC(=O)c4ccc(CC)cc4)nnc3c2)n1	KDM5B inhibitor 25µM
Cc1ncsc1CN1CCCCC1c1nc(CCOCC2CC2)no1 (centres undefined)	KDM5B inhibitor 18µM
COCCN1CC2(CCC1=O)CCN(c1nc(C(C)C)ccc1C#N)CC2	SNCA expr inhib inconclusive, KDM5B inhibitor 28µM
COc1ccc(S(=O)(=O)NCC2CCCN(Cc3ccc(-c4ccco4)cc3)C2)cc1 (centres undefined)	KDM5B inhibitor 28.2µM
Cc1cccc(-n2ncc3c(N4CCCCCC4)ncnc32)c1	SNCA expr inhib inconclusive, KDM5B inhibitor inconclusive
C[C@@H]1C[C@H]2O[C@@H]2/C=C\C=C\C(=O)Cc2c(Cl)c(O)cc(O)c2C(=O)O1	IP6K1 inh -27 (no result: SNCA expr inhib, KDM5B inhibitor)
CN1CCCC2(C1)CN(Cc1cccnc1)c1ccc(C(=O)Nc3ccccc3)cc12 (centres undefined)	KDM5B inhibitor inconclusive
COc1cc(F)ccc1-c1ccnc2nc(Cc3ccc(F)cc3)nn12	KDM5B inhibitor 28.2µM
COc1ccc(C(=O)N2CCCC(N3C(=O)c4c(c(C)nn4-c4ccccc4)C3C)C2)cc1 (centres undefined)	none (no result: SNCA expr inhib, SNCA viab count, KDM5B inhibitor)
COc1ccccc1OC1(C(=O)O)CCN(Cc2nccn2C)CC1	KDM5B inhibitor inconclusive
C/C(=N/NC(N)=S)c1ccc(Cl)cc1Cl	none (no result: SNCA expr inhib, SNCA viab count, IP6K1 inh)
O=c1cc(CN2CCOCC2)occ1OCCCCCSc1ccnc2cc(C(F)(F)F)ccc12	SNCA expr inhib inconclusive, SNCA viab count 30µM! (no result: KDM5B inhibitor)
Cc1noc(-c2ccn3c(CNC(=O)C(C)c4ccccc4)nnc3c2)n1 (centres undefined)	KDM5B inhibitor 28µM
Cc1cc(C)n(-c2cccc(CN3CCN(C4CCNC4)CC3)c2)n1 (centres undefined)	KDM5B inhibitor inconclusive
O=Cc1cccc2c1OCCO2	none (no result: SNCA expr inhib, SNCA viab count, IP6K1 inh)
Cc1cc(C)cc(NC(=O)CC(=O)N2CCN(C)C3(CCN(C)CC3)C2)c1	none
Cc1nc2cc(NS(=O)(=O)c3ccccc3C(F)(F)F)ccc2o1	none (no result: SNCA expr inhib, SNCA viab count, IP6K1 inh)
COc1ccc2[nH]c(C(=O)N3C[C@@H](C(N)=O)[C@H](c4n[nH]c(C)n4)C3)cc2c1	KDM5B inhibitor 28.2µM
CC1(C(=O)NCc2cccnc2)CCCc2cnc(NCc3ccccc3)nc21 (centres undefined)	KDM5B inhibitor inconclusive
Cc1cn2nc(C(=O)Nc3ccc(C)c(F)c3)cc2c(N2CCSCC2)n1	KDM5B inhibitor 25µM
COCCn1c(SCC(=O)c2cc(C)c(C)cc2C)nc2ccccc2c1=O	none (no result: SNCA expr inhib, SNCA viab count, IP6K1 inh)
COc1ccc(-c2cccc(C(=O)N3CCN(C(=O)c4ccc(C(F)(F)F)cc4)CC3)c2)nn1	none (no result: SNCA expr inhib, SNCA viab count, KDM5B inhibitor)
O=C1NCCCCCCN(C(=O)C2CCCC2)[C@H]2C[C@H](C(=O)N3CCN(c4ccccn4)CC3)C[C@@H]12	KDM5B inhibitor inconclusive
COC[C@H]1C[C@H]2C[C@H](OC(=O)Nc3cccc(Cl)c3)[C@@H](NC(=O)Nc3cccc(Cl)c3)[C@@]2(O)CO1	none (no result: KDM5B inhibitor)
COc1ccc(-c2cc(C(=O)NCc3ccc(F)cc3F)c3cnn(C)c3n2)cc1	none (no result: SNCA expr inhib, SNCA viab count, KDM5B inhibitor)
CC(C)OCCCNC(=O)c1cc(-c2ccccc2C(F)(F)F)nc2c1cnn2C	none (no result: SNCA expr inhib, SNCA viab count, KDM5B inhibitor)
O[C@@H]1CC(CNCc2cccc(Cl)c2)(COc2ccccc2)C[C@@H]1O (some centres undefined)	SNCA expr inhib inconclusive
Cc1cn2nc(C(=O)N3CCN(C(=O)c4ccco4)CC3)cc2c(N2CCCC2)n1	SNCA expr inhib inconclusive, SNCA viab count inconclusive, KDM5B inhibitor 32µM
O=C(NCc1cc(F)ccc1F)c1cccnc1N1CC2CC(C1)[C@H]1CCCC(=O)N1C2 (some centres undefined)	KDM5B inhibitor 31.6µM
